From PubChem
This is a sample that favours compounds with a hit; in the whole collection about 1.5% have one here.
DAGLB inhibitor: blocks human DAGLB lipase activity. Q8NCG7. inhibition, % at 5.17 µM. HEK293T DAGLB membrane lysate, EnzChek fluorogenic substrate. AID 504411. 0.059% of 340,000 active; in the data active = inhibition above about 34%
ANO1 activ: activators or potentiators of mouse TMEM16A chloride channel; Q8BHY3; HEK293 TMEM16A/YFP-H148Q/I152L, iodide quench fluorescence; hits give low values; 0.3% of 340,000 active; B-score at 10 µM;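 active = fluorescence-ratio B-score plate-corrected deviation score at least 3 library SD below zero, with starting fluorescence score within 5 deviations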;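 note: channel opened by trigger with iodide after compound preincubation; score built on the fluorescence ratio of max minus min over baseline; more negative score means more quench and so TMEM16A activation or potentiation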
iPSC survival up: enhancers of human iPSC single-cell survival. hiPSC single-cell survival, ATPlite luminescence; 100% = ROCK inhibitor wells, 0% = DMSO. survival enhancement, % at 20 µM. 0.044% of 360,000 active; in the data active = survival enhancement above about 18%;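 note: cells exposed to compounds for 16 hours before the ATP read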
ABCB6 inh 2: blocks the human ABCB6 transporter | 0.19% of 360,000 active | Q9NP58 | fluorescence ratio to DMSO, % at 10 µM | K562-ABCB6 porphyrin accumulation, flow cytometry, 1 h; hits give low values | AID 602162;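 active = fluorescence ratio to DMSO below 75%, the collection mean minus 3 SD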;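 note: signal is porphyrin accumulated inside mitochondria; lower ratio means ABCB6 inhibition with less porphyrin fluorescence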
Target sequence (Q9NP58 whole entry, looked up): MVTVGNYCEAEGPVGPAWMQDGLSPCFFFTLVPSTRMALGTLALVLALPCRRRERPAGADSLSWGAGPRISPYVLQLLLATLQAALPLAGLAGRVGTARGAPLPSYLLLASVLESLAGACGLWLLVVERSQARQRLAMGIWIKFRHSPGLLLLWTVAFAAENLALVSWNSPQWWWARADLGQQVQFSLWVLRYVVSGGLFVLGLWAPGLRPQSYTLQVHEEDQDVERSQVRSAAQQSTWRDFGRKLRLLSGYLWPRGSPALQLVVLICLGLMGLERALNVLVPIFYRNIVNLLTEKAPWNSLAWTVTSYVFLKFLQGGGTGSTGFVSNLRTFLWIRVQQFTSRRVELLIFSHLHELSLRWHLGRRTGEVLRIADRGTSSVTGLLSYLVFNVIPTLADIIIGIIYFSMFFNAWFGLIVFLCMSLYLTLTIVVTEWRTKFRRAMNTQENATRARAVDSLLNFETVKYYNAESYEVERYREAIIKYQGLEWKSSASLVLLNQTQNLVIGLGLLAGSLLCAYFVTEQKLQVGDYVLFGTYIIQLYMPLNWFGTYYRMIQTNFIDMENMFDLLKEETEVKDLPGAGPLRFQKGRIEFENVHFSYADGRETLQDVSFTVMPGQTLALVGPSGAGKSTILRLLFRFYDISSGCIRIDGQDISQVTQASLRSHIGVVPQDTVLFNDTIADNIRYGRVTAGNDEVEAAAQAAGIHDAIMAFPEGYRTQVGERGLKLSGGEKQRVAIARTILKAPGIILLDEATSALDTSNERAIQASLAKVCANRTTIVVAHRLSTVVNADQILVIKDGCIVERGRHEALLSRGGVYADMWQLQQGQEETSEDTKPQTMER
TMEM16A inh: inhibitors of mouse TMEM16A calcium-activated chloride channel. Q8BHY3. HEK293 TMEM16A/YFP iodide influx fluorescence, ionomycin. normalized B-score (activity score, 25-100; higher = stronger inhibition) at 10 µM. 1.2% of 310,000 active. AID 588511;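 active = ratio plate-corrected score three or more library SD toward inhibition, starting fluorescence score within five deviations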;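 note: score derived from kinetic fluorescence span divided by baseline fluorescence per well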
TMEM16A reconf: reconfirmed blocker of mouse TMEM16A calcium-activated chloride channel | HEK293 TMEM16A/YFP-H148Q, iodide quench fluorescence; ionomycin added to raise cell calcium | inhibition, % at 10 µM | shares compounds with TMEM16A inh | 39% of 2,300 active;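 active = mean duplicate percent inhibition, scaled so buffer wells are 0 and the reference blocker 100, over three buffer SD above buffer mean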
TMEM16A Ca cntr: alters calcium mobilization in TMEM16A HEK293 cells, counter-screen; shares compounds with TMEM16A inh; TMEM16A/YFP HEK293, Fluo4 calcium mobilization; calcium response (% of ionomycin), % at 10 µM; 2% of 2,300 active;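 active = duplicate-averaged calcium signal over 20% of the ionomycin maximum, relative to buffer baseline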;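 note: each well's signal is peak minus trough fluorescence divided by its pre-addition baseline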
Parental YFP cnt: parental YFP-HEK293 iodide quench counter-screen activity. shares compounds with TMEM16A inh. ionomycin. YFP ratio F(max-min)/F0 at 10 µM. AID 652233. 2,300 tested, under 10 active;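 active = yellow fluorescent protein signal ratio exceeding the buffer control mean by over 5 SD of those controls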;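 note: ratio is mean of duplicate wells from kinetic YFP trace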
ClC-1 rat inh: blocks the rat ClC-1 voltage-dependent chloride channel | ratio percent, % at 10 µM | CHO ClC-1-YFP, iodide influx fluorescence quench; iodide control reads 0, buffer control 100 | shares compounds with TMEM16A inh | 2,300 tested, under 10 active;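 active = duplicate-mean ratio percent above the mean of iodide-only control wells, which defines zero, plus 5 of their SD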;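 note: higher percent means stronger block of ClC-1 iodide influx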
Numbers stand for hits; n = inactive; x = no result shown.

SMILES	DAGLB inhibitor	ANO1 activ	iPSC survival up	ABCB6 inh 2	TMEM16A inh	TMEM16A reconf	TMEM16A Ca cntr	Parental YFP cnt	ClC-1 rat inh
CCCCOC(=O)C1=C(C)Nc2ncnn2C1c1ccc(OC)c(OC)c1 (stereo unspecified)	n	n	n	n	n	x	x	x	x
Cc1cccc(N(C)S(=O)(=O)c2ccc(-c3cc(C)no3)s2)c1	n	n	n	n	25	n	n	n	n
O=C(Nc1ccccc1N1CCOCC1)[C@@H]1O[C@H](CO)[C@H](O)[C@H](O)[C@H]1O	x	x	n	n	x	x	x	x	x
O=C(NCc1ccco1)C(c1cccs1)N(C(=O)Cc1cccs1)c1ccccc1 (stereo unspecified)	n	n	n	n	n	x	x	x	x
Cc1ccc(NC(=O)C2=CCN(S(=O)(=O)c3ccc(F)cc3)CC2)c(C)c1	n	n	n	n	100	n	n	n	n
Fc1nc(F)c(F)c(NCCCNc2c(F)c(F)nc(F)c2F)c1F	n	n	n	n	100	52%	n	n	n
COc1ccc(NS(=O)(=O)c2ccc(OC)c(N(C)S(=O)(=O)c3ccc(Cl)cc3)c2)cc1	n	n	n	n	100	n	n	n	n
O=C(O)c1ccccc1C(=O)NCC(O)COc1ccc(Cl)cc1 (stereo unspecified)	n	n	n	n	n	x	x	x	x
CCCc1[nH]nc2c1C(C1CCCCC1)C(C#N)=C(N)O2 (stereo unspecified)	n	n	n	n	n	x	x	x	x
CCC(=NC(C)c1ccccc1)c1c(O)n(C)c(=O)n(C)c1=O (stereo unspecified)	n	n	n	n	100	22%	n	n	n
Cc1ccc(S(=O)(=O)N2CCCCC2)cc1NC(=O)CSc1nnc(C2CC2)n1N	n	n	n	n	x	x	x	x	x
COc1ccc(Cc2c(-c3ccccc3)nc3ccc(Br)cn23)c(C)c1	x	x	n	n	x	x	x	x	x
CCC(C(=O)N1CCN(C(=O)c2ccco2)CC1)c1ccccc1 (stereo unspecified)	n	n	n	n	100	n	n	n	n
COc1cccc(NC(=O)c2ccc(S(=O)(=O)NCc3cccnc3)cc2)c1	n	n	n	n	100	n	n	n	n
COc1ccccc1C1=NOC(Cn2c(NCC3CCCO3)nc3c2c(=O)n(C)c(=O)n3C)C1 (stereo unspecified)	n	n	n	n	n	n	n	n	n
O=C(COc1ccccc1[N+](=O)[O-])NCCCN1CCCC1=O	n	n	n	n	x	x	x	x	x
NS(=O)(=O)c1cccc(NC(=O)c2ccccc2NS(=O)(=O)c2ccc(F)cc2)c1	n	n	n	n	n	x	x	x	x
Cc1cc(Br)cn2c(Cc3cccc(F)c3)c(-c3ccccc3)nc12	x	x	n	n	x	x	x	x	x
COCCN1CCN(c2cc(-c3ccccc3)nc3cc(-c4cccc(F)c4)nn23)CC1	n	n	n	n	100	n	n	n	n
CSc1ccc(CN(C)C(=O)COc2ccc(C(=O)c3ccccc3)cc2)cc1	n	n	n	n	100	n	n	n	n
O=C(Nc1ncc([N+](=O)[O-])s1)c1cccs1	n	n	n	n	25	24%	n	n	n
Cn1c(CN2CCCCC2)nc2cc(NC(=O)c3ccc(Cl)cc3)ccc21	n	n	n	n	100	23.0%	n	n	n
O=C(CCNc1ccc(F)cc1)c1ccco1	n	n	n	n	100	n	n	n	n
COc1ccccc1-c1nc(C#N)c(N2CCN(Cc3ccccc3)CC2)o1	n	n	n	n	n	x	x	x	x
COc1ccc(CCN(C)CC(=O)Nc2c(C)cc(C)cc2C)cc1OC	n	n	n	n	n	x	x	x	x
